Screens: PubChem BioAssay, National Center for Advancing Translational Sciences (NCATS)
Only some compounds are listed: those with a hit (about 19% of all), similar ones and a draw of the others.
IL1B secr inh: qHTS for Inhibitors of Inflammasome Signaling: IL-1-beta AlphaLISA Primary Screen; THP-1 LPS/ATP IL-1B secretion, AlphaLISA, 16 h; stronger effect = lower value; activity change, % at 57.5 µM; 360,000 tested, 4.7% active; in the data active = activity change below about -50%; inconclusive = mostly about -30% to -49%
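Secreted IL-1B measured by AlphaLISA bead assay after 16 h compound exposure of THP-1 cells; compounds (final up to 57.5 uM) added 1 h before LPS (250 ng/mL) and ATP (1.25 mM) stimulation; lower signal means less secretion.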
HT1080 IDH1KD tx: qHTS for induction of synthetic lethality in tumor cells producing 2HG: qHTS for the HT-1080-IDH1KD cell line | Potency, µM (highest dose often 46.1 µM), for the others: top-dose activity, negative = toxicity, actives largely listed as cytotoxic | HT-1080 IDH1 knockdown viability, ATP luminescence, 48 h | 360,000 tested, 2% active;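 also: potency is read from the fitted curve at half-maximal effect; 0% = DMSO wells and -100% = cell-free medium wells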
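Luminescent ATP read-out (CellTiter-Glo, 10 min at room temperature) after 48 h compound exposure at 37 °C gave viability of IDH1-knockdown HT-1080 cells. Activity was normalised to DMSO and cell-free wells, then fitted as concentration-response curves.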
TDP1 cell CPT: qHTS for Inhibitors of human tyrosyl-DNA phosphodiesterase 1 (TDP1): qHTS in cells in presence of CPT | 420,000 tested, 12% active | chicken DT40 Tdp1-/-;hTDP1 cells + 20 nM CPT, ATP luminescence, 48 h | AID 686979, 2013 | Potency, µM (top dose mostly 46.2 µM), for the others: top-dose activity change, negative = growth inhibition, hits mostly inhibitors; also: potency is read from the fitted curve at half-maximal effect; nearly all actives have a fitted effect of over 55% in size
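Cell growth measured by CellTiter-Glo luminescence after a minimum 48 h, 37 C compound exposure with 20 nM CPT in Tdp1-knockout DT40 cells stably expressing hTDP1, seeded 400/well; qHTS titration format.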
HT1080NT lethal: qHTS for induction of synthetic lethality in tumor cells producing 2HG: qHTS for the HT-1080-NT fibrosarcoma cell line. HT-1080-NT fibrosarcoma viability, CellTiter-Glo ATP luminescence, 48 h. Potency, µM (doses to about 46.1 µM), without a hit: at the highest dose activity, negative = less viability, usual class: cytotoxic. 360,000 tested, 1.6% active;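 also: NT is the 2HG producing partner of a matched IDH1 knockdown line; potency is read from the fitted curve at half-maximal effect; 0% = DMSO-treated cells and -100% = media-only wells without cells; nearly all actives have a fitted effect of over 55% in size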
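Compounds were tested in concentration-response format on HT-1080-NT cells for 48 hours at 37 degrees C. Cell viability came from CellTiter-Glo luminescence; curves were classified by r2, response magnitude and activity.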
TDP1 cell noCPT: qHTS for Inhibitors of human tyrosyl-DNA phosphodiesterase 1 (TDP1): qHTS in cells in absence of CPT; DT40 Tdp1-/- hTDP1 cells, no CPT, ATP luminescence, 48 h; Potency, µM (doses to about 46.2 µM), for inactives: at the top dose activity change, negative = growth inhibition, usual class: inhibitors; 420,000 tested, 15% active; also: potency is read from the fitted curve at half-maximal effect; nearly all actives have a fitted effect of over 55% in size
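Seeded 400 DT40-hTDP1 cells/well (vehicle DMSO, no 20 nM CPT); pinned compounds; ≥48 hr at 37 °C; CellTiter-Glo luminescence as viability measure.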
uPA generation: qHTS for Inhibitors of Cell Surface uPA Generation | 330,000 tested, 0.31% active | Potency, µM (doses to about 38.3 µM), inactives show at the highest dose activity change, negative = inhibition, actives largely listed as inhibitors | cell surface uPA generation assay, qHTS | AID 540303, 2011; active = well fitted inhibition curve with a large enough effect; inconclusive = small, poorly fitted or top-dose-only effect; inactive = no such curve, though single readings can be large or run the other way; tested in mouse RAW 264.7 cells; also: potency is read from the fitted curve at half-maximal effect; nearly all actives have a fitted effect of over 55% in size
* marks the source's active call; other numbers are inactive results; i = inactive; ? = inconclusive; nt = no result shown; ! = not confirmed by another sample; [ ] = remark or other dose. Unless noted, calls follow the shape of the dose curve; as a rule, active = well fitted curve in the direction sought with a large enough effect; inconclusive = small, poorly fitted or top-dose-only effect, or another doubt; inactive = no such curve, though single readings can be large; an effect the other way counts as inactive or inconclusive. Unless noted, % is scaled to controls: 0 for no effect and ±100 for the full control effect.

SMILES	IL1B secr inh	HT1080 IDH1KD tx	TDP1 cell CPT	HT1080NT lethal	TDP1 cell noCPT	uPA generation
CCc1ccc2oc(C(=O)NCC(c3ccc(OC)cc3)N3CCCCC3)c(C)c2c1 (stereo not drawn)	-24	4%	23µM*	8%	16µM*	-1%
CC(C)C(=O)N1CCN(c2ccccc2NC(=O)c2ccc([N+](=O)[O-])o2)CC1	-28	?	16µM*	-24%	?	-12%
CCCS(=O)(=O)NCc1c(C)ncc2c1CCN(C(=O)c1ccc3[nH]c4c(c3c1)CCCC4)C2	nt	nt	4%[9.04 µM]	nt	?	nt
C=C(NC(=O)C(=C)NC(=O)c1csc(C2=N[C@@H]3c4csc(n4)[C@H]4NC(=O)c5csc(n5)[C@H]([C@](C)(O)[C@@H](C)O)NC(=O)[C@H]5CSC(=N5)C(=CC)NC(=O)C([C@@H](C)O)NC(=O)c5csc(n5)[C@]3(CC2)NC(=O)[C@H](C)NC(=O)C(=C)NC(=O)[C@H](C)NC(=O)C([C@@H](C)CC)NC2C=Cc3c([C@H](C)O)cc(nc3C2O)C(=O)O[C@@H]4C)n1)C(N)=O (stereo partly drawn)	nt	nt	7.2µM*	nt	5.1µM*	nt
CCOC(=O)c1cnc2ccc(OCC)cc2c1N1CCN(c2ccccc2OC)CC1	-55*	?	?	?	12µM*	8%
c1ccc(-c2csc3ncnc(NCCCN4CCOCC4)c23)cc1	-16	?	12µM*	-25%	13µM*	-6%
CCOC(=O)c1cnc2c(OC)cccc2c1N1CCN(c2ccccc2F)CC1	nt	nt	18µM*	nt	18µM*	nt
Cc1cccc(NC(=O)Cn2nnc(C(=O)Nc3ccccc3Br)c2N)c1C	nt	nt	-15%	nt	-14%	nt
COc1ccc(Cc2nnc(SCC(=O)N3CCN(c4ccccc4)CC3)o2)cc1	0	11%	23µM*	4%	23µM*	nt
Cn1c2c(c(=O)n(C)c1=O)CS(=O)c1ccccc1N2 (stereo not drawn)	33	6%	-17%	4%	1%	nt
COc1ccc(NC(=O)CN(C)CC(=O)Nc2cccc3ccccc23)c(OC)c1	-7	6%	?	2%	?	1%
O=C(NCc1cccc(F)c1)c1cccc(OC2CCN(C(=O)C3CC3)CC2)c1	0	-11%	?	-21%	18µM*	-74%
CCN(CC(=O)NC(C)C)C(=O)Cc1ccc(C)c(C)c1	11	?	1%	18%	-23%	0%
Cn1c(-c2ccc3c(c2)OCO3)cnc1NCc1ccccc1Cl	-17	-1%	?	-2%	15µM*	-27%
O=C(CC1CC2CCC1C2)NC1CCCCCCC1 (stereo not drawn)	26	-3%	3%	-2%	7%	1%
Cc1noc(C)c1-c1ccc2ncnc(N(C)Cc3ccco3)c2c1	nt	nt	?	nt	12µM*	nt
Oc1[nH]c2ccc(Br)cc2c1N=NC(=S)NCC1CCCO1 (stereo not drawn)	-5	-12%	?	-15%	?	-2%
Cc1cccc(C)c1-n1c(C)nn(Cc2ccc([N+](=O)[O-])cc2)c1=O	5	1%	-3%	9%	?	-1%
Cc1cc(=O)n(CC(=O)Nc2ccc(Cl)c(Cl)c2)c(-n2nc(C)cc2C)n1	nt	nt	?	nt	16µM*	nt
COc1ccc(-c2cn[nH]c2-c2ccc(OCc3ccc(F)cc3)cc2O)cc1OC	-88*	18µM*	21µM*	-28%	23µM*	2%
CC(C)N1CCCC(C)(C(=O)Nc2ccccc2)C1 (stereo not drawn)	14	?	1%	13%	3%	nt
CS(=O)(=O)N1CCc2cc(C(=O)N3CCN(c4cccc(Cl)c4)CC3)ccc21	-8	4%	16µM*	1%	18µM*!	-5%
Cn1cccc1C(=O)Nc1nc(-c2ccccn2)cs1	71	?	2.6µM*	?	4.1µM*	-9%
COCC(C)n1c(SC(C)C(=O)NC2CCCCC2C)nc2ccccc2c1=O (stereo not drawn)	i	-8%	?	3%	?	-7%
O=C(Nc1nc(-c2cccs2)c(-c2ccccc2)s1)c1ccco1	-54*	-12%	-18%	-7%	?	-7%
SMILES	IL1B secr inh	HT1080 IDH1KD tx	TDP1 cell CPT	HT1080NT lethal	TDP1 cell noCPT	uPA generation
COc1ccc(-n2nc(C(=O)Nc3ccc(Br)cc3C)c3c4ccccc4n(C)c3c2=O)cc1	nt	nt	-8%	nt	-10%	nt
CCCN1CCC(=O)N([C@H](COc2ccccc2)c2ccccc2)CC1	18	0%	?	1%	21µM*	-10%
Cc1ccc(C(=O)N2CCc3cc(CNC(=O)c4ccccc4F)ccc32)cc1	nt	nt	?	nt	21µM*	nt
CC(=O)c1cc(-c2ccccc2)n(CC(=O)N2CCC(C)CC2)c1C	2	-1%	?	20%	29µM*	-3%
Nc1cc(C(=O)OCC(=O)N2CCC(Cc3ccccc3)CC2)ccc1Cl	-1	0%	-26%	4%	?	9%
COC(=O)c1ccccc1-c1c2ccc(=N)cc-2oc2cc(N)ccc12	-92*	10µM*	0.73µM*	6.5µM*	0.58µM*	-3%
Cc1ccccc1NC(=O)c1nc(S(C)(=O)=O)ncc1N(Cc1ccco1)Cc1sccc1C	nt	nt	16µM*	nt	21µM*	nt
CCN1C(=NCCCCO)N[C@@H](c2cccc(C(F)(F)F)c2)C(C(=O)OC)=C1C	-23	-10%	?	-8%	-20%	4%
O=C(N/N=C/c1cc([N+](=O)[O-])ccc1O)NC12CC3CC(CC(C3)C1)C2	27	-21%	?	-21%	?	-5%
COc1cccc(NC(=O)/C=C/c2ccco2)c1	?	-16%	-23%	-14%	?	-7%
CN(c1ccccc1)c1ccc(/C=C(\CCC(=O)O)c2nc3ccccc3s2)cc1[N+](=O)[O-]	-6	13%	-10%	3%	-7%	13%
CCCCOc1ccc(C(=O)N/C(=C/C=C/c2ccccc2)C(=O)NCCO)cc1	-53*	-8%	-2%	-3%	-2%	1%
O=C(NCC1CCCO1)c1ccc(N2CCCCC2)c([N+](=O)[O-])c1 (stereo not drawn)	-6	2%	-8%	14%	17%	-3%
CCc1ccc(-c2cc(C)no2)cc1S(=O)(=O)N1CCN(c2cccc(Cl)c2)CC1	nt	nt	1µM*	nt	0.65µM*	nt
C=CCOc1ccccc1CNCCc1ccc(S(N)(=O)=O)cc1	-12	-6%	-19%	3%	-19%	1%
CCCCCC(=O)NC(NC(=S)N1CCOCC1)C(Cl)(Cl)Cl (stereo not drawn)	-7	-12%	?	-1%	?	5%
COc1ccccc1-c1ccc2c(c1)C(C)(Cc1ccc(OC(F)(F)F)cc1)C(=O)N2 (stereo not drawn)	-52*	?	?	?	?	nt
CCNC(=O)COC(=O)CCC(=O)c1ccc(F)cc1	18	3%	-7%	2%	10%	3%
